Rows were chosen to be rich in hits. Some 4.8% of all compounds tested hit in one or more screens of this group.
DAX1 inh-1 = inhibits human nuclear receptor DAX1. 340,000 compounds, 0.99% hits. P51843. HEK293 Gal4-DAX1 luciferase reporter, luminescence. inhibition, % at 6.75 µM. AID 504766;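 active = inhibition above the mean over all tested compounds plus 3 SD, cut at about 4.2% in these data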;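 also: inhibition shows as a rise in luminescence from relieved DAX1 repression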
hcDAF12 agonist = activators of H. contortus DAF-12 nuclear receptor; HEK293 hcDAF-12 lit1-tk-luc reporter, luminescence; 0% DMSO, 100% Δ7-dafachronic acid; 370,000 compounds, 1.4% hits; activation, % at 6.8 µM;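 active = activation above the mean of all tested compounds plus 3 SD, cut at about 5.5% in these data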
DAX1 inh-2 = blocks DAX1 repression of SF-1 activated StAR promoter. HEK293T StAR-luciferase reporter, SF-1/DAX-1 repression relief. inhibition, % at 6.8 µM. 370,000 compounds, 1.1% hits;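 active = inhibition above the mean over all tested compounds plus 3 SD, cut at about 3.6% in these data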;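 also: higher inhibition means more luminescence from relief of DAX-1 repression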
ssDAF-12 act = activators of S. stercoralis DAF-12 nuclear receptor; 370,000 compounds, 1% hits; activation, % at 6.8 µM; AID 652126; HEK293 ssDAF-12/GRIP1 lit1-tk-luc reporter, luminescence; % of 3 µM dafachronic acid response;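 active = activation above the mean over all tested compounds plus 3 SD, cut at about 0.9% in these data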
hgDAF12 agonist = hgDAF-12 agonism, primary luciferase screen; HEK293 GAL4-hgDAF12 UAS-luciferase reporter, agonist luminescence; normalized to butyrate control; activation, % at 6.8 µM; 370,000 compounds, 1.8% hits;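 active = activation above a cutoff set at the mean of all screened compounds plus 3 SD, cut at about 10% in these data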
Rev-erbA mod = modulates human Rev-erb alpha binding to DNA; 370,000 compounds, 0.79% hits; AID 1259318; activity, % at 10 µM; P20393; Rev-erbα–FITC-DNA binding, fluorescence polarization, 90 min;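 active = activity above about 14%, limit read from the data; passing the limit was not always enough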
Target sequence (P20393 whole entry, looked up): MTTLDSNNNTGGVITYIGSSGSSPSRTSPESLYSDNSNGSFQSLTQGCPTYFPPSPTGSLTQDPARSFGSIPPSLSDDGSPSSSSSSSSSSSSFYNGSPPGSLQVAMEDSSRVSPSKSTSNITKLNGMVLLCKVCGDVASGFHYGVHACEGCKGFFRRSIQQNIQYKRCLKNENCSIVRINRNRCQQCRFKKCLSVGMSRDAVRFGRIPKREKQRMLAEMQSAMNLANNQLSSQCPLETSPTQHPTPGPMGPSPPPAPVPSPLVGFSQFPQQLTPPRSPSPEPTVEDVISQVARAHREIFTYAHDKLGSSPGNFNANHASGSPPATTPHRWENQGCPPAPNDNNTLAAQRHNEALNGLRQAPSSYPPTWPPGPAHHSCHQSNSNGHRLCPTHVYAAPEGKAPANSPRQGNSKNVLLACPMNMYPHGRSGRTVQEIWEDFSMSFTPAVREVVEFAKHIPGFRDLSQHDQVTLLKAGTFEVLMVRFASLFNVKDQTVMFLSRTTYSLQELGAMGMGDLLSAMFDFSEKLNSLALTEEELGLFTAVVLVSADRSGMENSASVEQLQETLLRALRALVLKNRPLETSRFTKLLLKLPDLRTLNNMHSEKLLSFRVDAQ
Hits are given with their value; i = inactive; nt = no result shown.

SMILES	DAX1 inh-1	hcDAF12 agonist	DAX1 inh-2	ssDAF-12 act	hgDAF12 agonist	Rev-erbA mod
Nc1[nH]c(C(=O)c2ccc(Br)cc2)c(-c2ccc(Cl)cc2)c1C(=O)NCCc1c[nH]c2ccccc12	nt	i	i	i	i	i
N#Cc1cccc(C#N)c1N1CCC(C#N)CC1	nt	i	i	i	11	i
NC(=O)CSCc1nc2ccccc2s1	i	6.0	i	i	i	i
CCOc1ccc(CCNC(=O)c2cc(-c3ccccc3)c(N3CCOCC3)s2)cc1OCC	i	i	i	i	i	i
CCOC(=O)C(Cc1ccccc1)CP(=O)(OC)[C@@H](C)NC(=O)OCc1ccccc1 (stereo partly specified)	nt	i	i	i	i	i
Cc1cc(NC(=O)CSCC(=O)Nc2nc3ccccc3[nH]2)no1	i	5.8	i	i	i	i
O=S(=O)(NCc1ccc(Cl)c(Cl)c1)c1cc(Cl)ccc1N1CC[C@@H](O)C1	nt	i	i	i	i	i
Cc1nn(-c2ccccc2)c2sc(C(=O)NNC(=O)COc3cccc4ccccc34)cc12	i	i	i	i	i	i
Nc1nnc(/C=C/c2ccccc2)s1	i	5.8	i	i	i	i
COC(=O)Nc1nnc(/C=C/c2ccccc2)s1	i	i	i	i	i	i
Cc1sc2nc(SCC(=O)NCc3ccco3)n(C)c(=O)c2c1C	i	i	i	i	i	i
O=C(Nc1nccs1)c1ccc(N2C(=O)[C@@H]3[C@H](C2=O)[C@H]2C=C[C@@H]3C2)cc1	4.5	i	i	i	12	i
O=C(O)c1ccccc1-c1ccccc1C(=O)Nc1ccc2c(c1)CCC2	i	i	i	i	i	i
COc1cccc(NC(=O)c2ccc3nc(C)sc3c2)c1	5.5	5.8	i	i	i	i
Cc1nn(CCC(=O)NNC(=O)Nc2ccccc2F)c(C)c1[N+](=O)[O-]	nt	i	i	i	i	i
Cc1nc2sc(C(N)=O)c(N)c2c(C)c1CC(=O)c1ccccc1	i	i	i	i	12	i
CN=C(NC)NCc1ccccc1	nt	nt	nt	nt	nt	i
COc1ccccc1Cc1c(-c2ccc(F)cc2)nc2ccc(Br)cn12	nt	i	i	1.3	i	i
CCn1ncc(N(C)N)c(Cl)c1=O	i	i	i	1.1	i	i
COC(=O)[C@]12C[C@H](CC(=O)NCC3CCCCC3)C(=O)N(Cc3ccc(Cl)cc3Cl)C1=C[C@H](C(C)C)O[C@@H]2C1CC1	nt	i	i	i	i	i
Cc1cccc(CSc2nnc(-c3ccco3)n2C)c1	i	i	i	i	i	i
CC(=O)N1CCN(C(=O)c2ccc(-c3ccccc3Cl)o2)CC1	i	i	i	i	i	i
COc1cccc(-c2nnc(SCC(=O)N3CC(C)CC(C)C3)o2)c1 (stereo unspecified)	6.7	i	i	i	i	i
CCc1c(-c2ccc(Br)cc2)ncn1CCc1ccccc1OC	nt	i	i	i	i	i
Cc1cc(C(=O)COc2cccc([N+](=O)[O-])c2)c(C)n1C1CC1	i	i	i	i	13	i
SMILES	DAX1 inh-1	hcDAF12 agonist	DAX1 inh-2	ssDAF-12 act	hgDAF12 agonist	Rev-erbA mod
COc1ccccc1CCC(=O)OCC(=O)NC1CCCC1	i	i	3.7	i	i	i
CCCc1nc2ccc(C(=O)OC)cn2c1Cc1ccccc1OC	nt	i	4.2	i	i	i
C#CCn1c(C)cc(C)c(S(=O)(=O)c2ccccc2)c1=O	i	i	i	i	11	i
O=C(NC1=NCCS1)c1ccc(-c2ccc(Cl)cc2)o1	i	i	i	i	i	i
N=C(N)c1ccc(/C=C/c2ccc(C(=N)N)cc2O)cc1	5.1	i	i	i	i	i
Cc1ccn2c(C(=O)c3ccc(Cl)cc3)cnc2c1	i	i	3.9	i	13	i
